Experimental data taken from article PMC7862700, “An all-to-all approach to the identification of sequence-specific readers for epigenetic DNA modifications on cytosine”.

Assays:
Test in all cases: DAPPL (digital affinity profiling via proximity ligation, sequencing); 10 mM Tris-HCl pH 7.5, 50 mM NaCl, 1 mM DTT, 4% glycerol, room temperature, 30 min; GST-TFs on glutathione beads, 16-mer random dsDNA library, 0.1% formaldehyde crosslink after washing; high values mean tight binding
Details in all cases: protein: recombinant; tags: N-terminal GST; dsDNA, one strand shown
FLI1 = target: T1, FLI1 (Homo sapiens, UniProt Q01543 1-452)
T1 sequence: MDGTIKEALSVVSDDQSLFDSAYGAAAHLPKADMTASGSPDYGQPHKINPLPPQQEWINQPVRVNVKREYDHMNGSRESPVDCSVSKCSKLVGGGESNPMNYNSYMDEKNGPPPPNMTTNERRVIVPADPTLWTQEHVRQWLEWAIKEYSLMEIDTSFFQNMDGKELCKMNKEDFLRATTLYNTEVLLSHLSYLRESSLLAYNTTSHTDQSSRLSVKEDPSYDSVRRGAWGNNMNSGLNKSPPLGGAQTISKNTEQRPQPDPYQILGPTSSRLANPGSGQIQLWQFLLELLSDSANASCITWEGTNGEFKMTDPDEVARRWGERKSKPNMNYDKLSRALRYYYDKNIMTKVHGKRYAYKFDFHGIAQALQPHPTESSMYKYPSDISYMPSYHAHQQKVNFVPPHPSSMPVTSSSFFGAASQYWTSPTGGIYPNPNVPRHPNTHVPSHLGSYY
Summary of the method: (§1)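 A tag-only sample was pooled with DNA-barcoded human transcription factors that had been expressed in yeast as GST fusions and captured on glutathione beads. The pools were incubated for 30 min at room temperature with 200 nmole of a random double-stranded 16-mer DNA library in Tris/NaCl/DTT/glycerol buffer, then washed, crosslinked with 0.1% formaldehyde, proximity-ligated (BsaI/T4 ligase, 1 h, 37 °C), PCR-amplified and sequenced on an Illumina NextSeq500. Binding signal is each hexamer's read frequency for a factor divided by its frequency for the tag-only sample.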

ELK1 = target: T2, ELK1 (Homo sapiens, UniProt P19419 1-428)
T2 sequence: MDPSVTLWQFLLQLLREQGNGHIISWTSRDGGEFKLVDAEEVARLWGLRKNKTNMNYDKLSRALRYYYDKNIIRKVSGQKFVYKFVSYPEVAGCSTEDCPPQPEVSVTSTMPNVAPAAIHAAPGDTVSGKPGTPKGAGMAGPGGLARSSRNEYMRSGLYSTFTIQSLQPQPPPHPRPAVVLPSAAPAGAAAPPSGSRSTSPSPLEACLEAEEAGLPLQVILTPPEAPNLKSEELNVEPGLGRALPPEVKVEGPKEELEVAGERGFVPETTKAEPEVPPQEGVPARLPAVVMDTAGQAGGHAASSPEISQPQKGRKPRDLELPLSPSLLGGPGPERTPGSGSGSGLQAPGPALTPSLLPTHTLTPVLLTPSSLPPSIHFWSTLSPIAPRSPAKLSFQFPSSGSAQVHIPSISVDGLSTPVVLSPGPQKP
Summary of the method: as §1

GABPA = target: T3, GABPA (Homo sapiens, UniProt Q06546 1-454)
T3 sequence: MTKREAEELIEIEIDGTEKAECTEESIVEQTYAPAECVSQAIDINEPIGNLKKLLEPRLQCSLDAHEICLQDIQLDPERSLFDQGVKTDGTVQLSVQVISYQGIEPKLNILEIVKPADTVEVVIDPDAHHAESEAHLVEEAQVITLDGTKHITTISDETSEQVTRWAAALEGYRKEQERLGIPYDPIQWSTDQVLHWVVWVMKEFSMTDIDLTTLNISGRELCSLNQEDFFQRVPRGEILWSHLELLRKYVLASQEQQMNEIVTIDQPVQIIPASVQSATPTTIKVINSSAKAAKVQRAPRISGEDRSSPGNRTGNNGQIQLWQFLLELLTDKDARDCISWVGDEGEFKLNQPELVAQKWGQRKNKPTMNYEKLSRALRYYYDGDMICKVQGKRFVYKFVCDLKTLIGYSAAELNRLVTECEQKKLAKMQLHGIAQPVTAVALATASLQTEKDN
Summary of the method: as §1

ERG = target: T4, ERG (Homo sapiens, UniProt P11308 1-479)
T4 sequence: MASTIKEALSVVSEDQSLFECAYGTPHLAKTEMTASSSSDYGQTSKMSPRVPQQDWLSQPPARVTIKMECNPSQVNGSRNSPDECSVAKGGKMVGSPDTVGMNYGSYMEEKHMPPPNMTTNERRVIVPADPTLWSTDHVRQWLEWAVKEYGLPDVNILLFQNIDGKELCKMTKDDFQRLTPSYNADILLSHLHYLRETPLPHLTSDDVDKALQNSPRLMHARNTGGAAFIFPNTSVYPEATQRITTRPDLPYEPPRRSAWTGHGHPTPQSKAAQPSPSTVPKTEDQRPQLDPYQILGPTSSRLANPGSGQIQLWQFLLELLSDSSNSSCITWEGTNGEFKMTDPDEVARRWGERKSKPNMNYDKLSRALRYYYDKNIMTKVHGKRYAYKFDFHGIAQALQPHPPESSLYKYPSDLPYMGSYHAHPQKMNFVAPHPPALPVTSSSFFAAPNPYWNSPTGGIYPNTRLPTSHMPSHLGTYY
Summary of the method: as §1

ELF1 = ELF1 (Homo sapiens, UniProt P32519 1-619)
Summary of the method: as §1

EHF = target: T5, EHF (Homo sapiens, UniProt Q9NZC4 1-300)
T5 sequence: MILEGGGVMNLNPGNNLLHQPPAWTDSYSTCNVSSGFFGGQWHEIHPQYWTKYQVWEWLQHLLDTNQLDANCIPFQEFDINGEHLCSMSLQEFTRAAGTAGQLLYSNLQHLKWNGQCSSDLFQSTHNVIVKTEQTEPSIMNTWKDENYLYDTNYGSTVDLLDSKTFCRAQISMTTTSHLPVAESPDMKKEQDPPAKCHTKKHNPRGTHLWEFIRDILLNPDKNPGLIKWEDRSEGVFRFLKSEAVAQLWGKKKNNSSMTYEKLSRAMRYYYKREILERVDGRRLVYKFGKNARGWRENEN
Summary of the method: as §1

SPI1 = SPI1 (Homo sapiens, UniProt P17947 1-270)
Summary of the method: as §1

SPIB = SPIB (Homo sapiens, UniProt Q01892 1-262)
Summary of the method: as §1

ELK3 = target: T6, ELK3 (Homo sapiens, UniProt P41970 1-407)
T6 sequence: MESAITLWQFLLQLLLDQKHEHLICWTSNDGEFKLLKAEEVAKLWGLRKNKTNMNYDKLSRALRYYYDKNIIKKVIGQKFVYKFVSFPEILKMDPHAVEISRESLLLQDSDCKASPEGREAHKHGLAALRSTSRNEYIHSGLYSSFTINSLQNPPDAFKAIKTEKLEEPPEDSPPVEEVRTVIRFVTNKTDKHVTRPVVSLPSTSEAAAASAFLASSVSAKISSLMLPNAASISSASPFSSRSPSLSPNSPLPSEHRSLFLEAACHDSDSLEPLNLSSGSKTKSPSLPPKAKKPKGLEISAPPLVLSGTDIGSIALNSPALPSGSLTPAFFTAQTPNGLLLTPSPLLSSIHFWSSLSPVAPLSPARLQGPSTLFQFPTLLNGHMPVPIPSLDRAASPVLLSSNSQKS
Summary of the method: as §1

FEV = target: T7, FEV (Homo sapiens, UniProt Q99581 1-238)
T7 sequence: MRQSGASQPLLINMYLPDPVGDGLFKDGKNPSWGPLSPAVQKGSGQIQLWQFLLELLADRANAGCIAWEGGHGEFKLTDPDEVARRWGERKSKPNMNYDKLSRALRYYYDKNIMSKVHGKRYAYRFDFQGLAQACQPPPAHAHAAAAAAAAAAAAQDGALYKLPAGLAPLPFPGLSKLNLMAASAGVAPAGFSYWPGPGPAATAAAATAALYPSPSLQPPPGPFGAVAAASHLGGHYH
Summary of the method: as §1

ETV5 = ETV5 (Homo sapiens, UniProt P41161 1-510)
Summary of the method: as §1

SPIC = target: T8, SPIC (Homo sapiens, UniProt Q8N5J4 1-248)
T8 sequence: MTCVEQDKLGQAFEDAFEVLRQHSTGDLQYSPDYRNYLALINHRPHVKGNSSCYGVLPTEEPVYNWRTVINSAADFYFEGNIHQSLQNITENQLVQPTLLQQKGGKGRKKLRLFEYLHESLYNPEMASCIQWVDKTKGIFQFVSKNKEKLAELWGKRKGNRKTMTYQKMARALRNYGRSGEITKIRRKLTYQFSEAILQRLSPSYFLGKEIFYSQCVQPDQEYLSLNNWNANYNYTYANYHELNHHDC
Summary of the method: as §1

ELF4 = ELF4 (Homo sapiens, UniProt Q99607 1-663)
Summary of the method: as §1

ELK4 = target: T9, ELK4 (Homo sapiens, UniProt P28324-2 1-405)
T9 sequence: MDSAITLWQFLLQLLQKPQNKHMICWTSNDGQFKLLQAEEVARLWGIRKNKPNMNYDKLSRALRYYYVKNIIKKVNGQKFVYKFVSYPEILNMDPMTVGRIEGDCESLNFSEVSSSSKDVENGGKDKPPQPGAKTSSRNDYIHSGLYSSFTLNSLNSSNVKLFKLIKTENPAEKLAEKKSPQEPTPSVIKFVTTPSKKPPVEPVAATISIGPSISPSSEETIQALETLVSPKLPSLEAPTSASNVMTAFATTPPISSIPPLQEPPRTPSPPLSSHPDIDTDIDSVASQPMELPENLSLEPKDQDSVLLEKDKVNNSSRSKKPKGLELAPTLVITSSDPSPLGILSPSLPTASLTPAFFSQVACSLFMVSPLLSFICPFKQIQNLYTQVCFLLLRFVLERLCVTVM
Summary of the method: as §1

ETV2 = target: T10, ETV2 (Homo sapiens, UniProt O00321 1-342)
T10 sequence: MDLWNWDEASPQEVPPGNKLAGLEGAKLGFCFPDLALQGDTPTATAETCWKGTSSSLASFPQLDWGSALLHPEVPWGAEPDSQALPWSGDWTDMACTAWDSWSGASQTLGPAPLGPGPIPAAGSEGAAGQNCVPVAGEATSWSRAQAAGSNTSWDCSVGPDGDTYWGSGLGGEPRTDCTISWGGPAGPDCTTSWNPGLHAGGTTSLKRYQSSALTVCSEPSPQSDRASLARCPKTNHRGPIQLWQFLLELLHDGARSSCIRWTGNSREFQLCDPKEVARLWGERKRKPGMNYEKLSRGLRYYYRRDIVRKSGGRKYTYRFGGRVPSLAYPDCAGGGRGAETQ
Summary of the method: as §1

ELF3 = target: T11, ELF3 (Homo sapiens, UniProt P78545 1-371)
T11 sequence: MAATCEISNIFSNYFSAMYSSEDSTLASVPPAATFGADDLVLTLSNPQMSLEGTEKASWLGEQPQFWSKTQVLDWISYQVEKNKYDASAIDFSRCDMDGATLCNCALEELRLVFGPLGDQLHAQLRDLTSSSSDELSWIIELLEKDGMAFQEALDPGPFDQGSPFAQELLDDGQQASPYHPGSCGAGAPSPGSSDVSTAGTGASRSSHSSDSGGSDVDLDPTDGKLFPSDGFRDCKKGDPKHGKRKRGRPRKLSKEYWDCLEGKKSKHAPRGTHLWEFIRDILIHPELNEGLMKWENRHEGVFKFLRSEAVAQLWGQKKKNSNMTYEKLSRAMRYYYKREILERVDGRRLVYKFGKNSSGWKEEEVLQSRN
Summary of the method: as §1

CRX = CRX (Homo sapiens, UniProt O43186 1-299)
Summary of the method: as §1

ETV1 = ETV1 (Homo sapiens, UniProt P50549 1-477)
Summary of the method: as §1

Chain of ELF4 (Q99607 whole entry): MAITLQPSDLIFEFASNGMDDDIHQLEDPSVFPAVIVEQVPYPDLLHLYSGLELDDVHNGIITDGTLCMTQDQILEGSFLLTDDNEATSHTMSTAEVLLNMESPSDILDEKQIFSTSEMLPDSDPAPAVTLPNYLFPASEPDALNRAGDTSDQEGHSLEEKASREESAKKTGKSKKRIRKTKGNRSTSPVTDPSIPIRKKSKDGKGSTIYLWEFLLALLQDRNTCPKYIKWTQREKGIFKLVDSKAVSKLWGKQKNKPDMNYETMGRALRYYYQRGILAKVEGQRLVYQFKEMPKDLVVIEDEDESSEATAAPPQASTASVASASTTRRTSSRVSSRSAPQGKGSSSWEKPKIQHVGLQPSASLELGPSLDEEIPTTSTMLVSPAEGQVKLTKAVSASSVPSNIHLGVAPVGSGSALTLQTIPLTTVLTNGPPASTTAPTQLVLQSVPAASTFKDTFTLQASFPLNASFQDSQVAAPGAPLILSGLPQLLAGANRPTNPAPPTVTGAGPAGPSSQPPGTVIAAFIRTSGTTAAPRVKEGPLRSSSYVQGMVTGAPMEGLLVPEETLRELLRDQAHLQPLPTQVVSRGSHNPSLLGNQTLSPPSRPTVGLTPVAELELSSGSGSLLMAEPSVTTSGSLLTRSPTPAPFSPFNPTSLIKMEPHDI
Chain of CRX (O43186 whole entry): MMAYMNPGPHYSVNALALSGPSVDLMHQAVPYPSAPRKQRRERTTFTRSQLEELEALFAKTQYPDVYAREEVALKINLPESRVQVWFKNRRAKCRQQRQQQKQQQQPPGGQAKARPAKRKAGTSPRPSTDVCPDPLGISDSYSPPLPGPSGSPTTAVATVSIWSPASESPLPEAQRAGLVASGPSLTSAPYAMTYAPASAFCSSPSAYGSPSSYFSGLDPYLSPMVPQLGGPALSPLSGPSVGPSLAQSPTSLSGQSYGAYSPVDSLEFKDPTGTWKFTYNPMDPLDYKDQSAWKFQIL
Chain of SPIB (Q01892 whole entry): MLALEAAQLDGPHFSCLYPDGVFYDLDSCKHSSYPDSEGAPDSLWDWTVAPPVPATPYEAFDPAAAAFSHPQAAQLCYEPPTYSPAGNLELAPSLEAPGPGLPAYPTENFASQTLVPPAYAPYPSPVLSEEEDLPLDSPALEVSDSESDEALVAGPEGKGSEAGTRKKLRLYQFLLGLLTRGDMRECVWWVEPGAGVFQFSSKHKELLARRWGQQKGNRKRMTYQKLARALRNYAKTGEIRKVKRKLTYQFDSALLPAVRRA
Chain of ELF1 (P32519 whole entry): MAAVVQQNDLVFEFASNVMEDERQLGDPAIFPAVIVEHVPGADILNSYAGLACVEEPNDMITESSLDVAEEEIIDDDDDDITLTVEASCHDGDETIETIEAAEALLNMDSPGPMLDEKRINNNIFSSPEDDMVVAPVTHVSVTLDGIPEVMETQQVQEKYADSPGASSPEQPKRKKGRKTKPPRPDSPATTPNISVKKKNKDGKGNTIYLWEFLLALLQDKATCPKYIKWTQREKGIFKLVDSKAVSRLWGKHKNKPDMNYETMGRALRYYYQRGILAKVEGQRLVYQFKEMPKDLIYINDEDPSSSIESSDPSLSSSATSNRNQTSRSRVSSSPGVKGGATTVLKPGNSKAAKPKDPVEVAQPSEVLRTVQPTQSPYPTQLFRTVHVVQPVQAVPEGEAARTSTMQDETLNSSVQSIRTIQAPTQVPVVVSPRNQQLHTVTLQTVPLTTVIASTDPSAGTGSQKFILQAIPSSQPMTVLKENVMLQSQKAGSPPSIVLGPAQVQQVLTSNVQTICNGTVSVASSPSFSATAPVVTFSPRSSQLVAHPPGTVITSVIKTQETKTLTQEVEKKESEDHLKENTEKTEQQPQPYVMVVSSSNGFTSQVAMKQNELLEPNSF
Chain of ETV5 (P41161 whole entry): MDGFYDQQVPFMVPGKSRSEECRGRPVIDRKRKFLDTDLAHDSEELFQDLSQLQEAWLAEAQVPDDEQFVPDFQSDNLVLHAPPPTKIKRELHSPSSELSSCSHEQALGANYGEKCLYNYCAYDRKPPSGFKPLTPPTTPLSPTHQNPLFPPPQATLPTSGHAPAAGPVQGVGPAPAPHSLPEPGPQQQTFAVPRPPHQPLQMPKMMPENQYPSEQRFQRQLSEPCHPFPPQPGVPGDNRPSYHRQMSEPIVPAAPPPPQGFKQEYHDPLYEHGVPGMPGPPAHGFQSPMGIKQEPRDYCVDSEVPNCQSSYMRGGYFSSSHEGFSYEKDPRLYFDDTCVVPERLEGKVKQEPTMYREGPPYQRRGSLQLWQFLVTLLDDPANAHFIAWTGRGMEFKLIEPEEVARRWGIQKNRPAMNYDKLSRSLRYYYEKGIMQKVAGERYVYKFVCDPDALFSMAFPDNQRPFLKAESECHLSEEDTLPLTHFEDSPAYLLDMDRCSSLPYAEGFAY
Chain of ETV1 (P50549 whole entry): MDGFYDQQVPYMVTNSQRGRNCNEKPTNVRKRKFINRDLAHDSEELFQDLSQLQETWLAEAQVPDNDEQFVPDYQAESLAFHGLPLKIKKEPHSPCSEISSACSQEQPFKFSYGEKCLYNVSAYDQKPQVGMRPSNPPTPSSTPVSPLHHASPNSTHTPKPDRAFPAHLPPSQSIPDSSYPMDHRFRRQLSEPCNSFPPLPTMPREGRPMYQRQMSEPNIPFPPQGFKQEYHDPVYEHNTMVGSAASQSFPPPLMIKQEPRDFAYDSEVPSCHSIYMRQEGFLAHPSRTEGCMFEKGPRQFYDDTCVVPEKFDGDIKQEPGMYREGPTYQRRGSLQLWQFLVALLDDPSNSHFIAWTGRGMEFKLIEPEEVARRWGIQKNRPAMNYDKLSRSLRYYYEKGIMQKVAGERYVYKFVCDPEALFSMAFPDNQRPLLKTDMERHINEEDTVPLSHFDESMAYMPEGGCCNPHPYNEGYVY

Q: How did the binding signal (FLI1) turn out when TCATGC was run?
A: The binding signal was 1.17 fold enrichment (6-mer frequency, TF over GST control).

Q: And the binding signal (ELK1)?
A: The binding signal was 1.22 fold enrichment (6-mer frequency, TF over GST control).

Q: And the binding signal (GABPA)?
A: Its binding signal is 1.19 fold enrichment (6-mer frequency, TF over GST control).

Q: What about the binding signal (ERG) of the same sequence?
A: Its binding signal is 1.11 fold enrichment (6-mer frequency, TF over GST control).

Q: And the binding signal (ELF1)?
A: The binding signal was 1.11 fold enrichment (6-mer frequency, TF over GST control).

Q: And the binding signal (EHF)?
A: Its binding signal is 1.15 fold enrichment (6-mer frequency, TF over GST control).

Q: What about the binding signal (SPI1) of the same sequence?
A: Its binding signal is 1.07 fold enrichment (6-mer frequency, TF over GST control).

Q: What about the binding signal (SPIB) of the same sequence?
A: The binding signal was 1.2 fold enrichment (6-mer frequency, TF over GST control).

Q: And the binding signal (ELK3)?
A: The binding signal was 1.1 fold enrichment (6-mer frequency, TF over GST control).

Q: And the binding signal (FEV)?
A: The binding signal was 1.14 fold enrichment (6-mer frequency, TF over GST control).

Q: And the binding signal (ETV5)?
A: The binding signal was 1.09 fold enrichment (6-mer frequency, TF over GST control).

Q: What about the binding signal (SPIC) of the same sequence?
A: Its binding signal is 1.11 fold enrichment (6-mer frequency, TF over GST control).

Q: What about the binding signal (ELF4) of the same sequence?
A: Its binding signal is 1.18 fold enrichment (6-mer frequency, TF over GST control).

Q: What about the binding signal (ELK4) of the same sequence?
A: The binding signal was 1.27 fold enrichment (6-mer frequency, TF over GST control).

Q: What about the binding signal (ETV2) of the same sequence?
A: The binding signal was 1.31 fold enrichment (6-mer frequency, TF over GST control).

Q: And the binding signal (ELF3)?
A: Its binding signal is 1.18 fold enrichment (6-mer frequency, TF over GST control).

Q: And the binding signal (CRX)?
A: The binding signal was 1.03 fold enrichment (6-mer frequency, TF over GST control).

Q: And the binding signal (ETV1)?
A: The binding signal was 1.17 fold enrichment (6-mer frequency, TF over GST control).
